Here are results for 20 compounds from the supplement of paper PMC11172423.

Values without a mark were called inactive.

The test system of one assay is Madurella mycetomatis MM55. Briefly: growth relative to untreated control; higher = less inhibition, active = 20 or less. The conditions noted are these: 25 µM. The protocol: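 Hyphal fragments of M. mycetomatis MM55 or F. senegalensis CBS197.79 in RPMI 1640/MOPS were exposed to each MMV COVID Box or Global Health Priority Box compound at 100 or 25 µM for 7 days at 37 °C. Viability was read with MTS (490 nm, M. mycetomatis) or resazurin (600 nm, F. senegalensis), background-corrected with a medium-only control and expressed as % growth relative to the untreated growth control. Inhibition of more than 80% was taken as growth inhibition.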
Turning to `C[C@]1(c2nc3c(C(N)=O)cccc3[nH]2)CCCN1`, the growth is 130%.
The same measure, in the same setting: next, `COc1ccc(CCNc2nccc(-c3cc(Cl)cc(C(F)(F)F)c3)n2)cc1`: 110%; `Fc1ccc([C@@H]2CCNC[C@H]2COc2ccc3c(c2)OCO3)cc1`: 5.94% (active).
As for `N#Cc1c(N)nc(NC2CC2)nc1N`, the growth was 91.3%.
Take `CC(C)CC(NC(=O)N1CCOCC1)C(=O)NC(/C=C/S(=O)(=O)c1ccccc1)CCc1ccccc1` (stereo not given): the growth is 86.4%.
With `CN1CCC(Oc2nc(Nc3ccccc3)nc3[nH]cc(-c4cnn(C)c4)c23)CC1`, the growth was 78.3%.
Same read-out and setting: the value for `CC(C)n1ncc2c(C(=O)N3CCCc4ccccc43)cc(-c3ccccc3)nc21` was 71.5%; that for `COc1cc2c3cc1Oc1c(OC)c(OC)cc4c1[C@@H](Cc1ccc(O)c(c1)Oc1ccc(cc1)C[C@@H]3N(C)CC2)N(C)CC4` was 88.9%; that for `Cn1cnc2c(F)c(Nc3ccc(Br)cc3Cl)c(C(=O)NOCCO)cc21` was 110%.
On the same count and under the same terms, the value for `Cn1ccnc1SCC(=O)Nc1ccc(C(=O)Nc2ncccc2O)cc1` was 102%; that for `C[C@H]1O[C@@H](O[C@H]2[C@@H](O)C[C@H](O[C@H]3[C@@H](O)C[C@H](O[C@H]4CC[C@@]5(C)[C@H](CC[C@@H]6[C@@H]5CC[C@]5(C)[C@@H](C7=CC(=O)OC7)CC[C@]65O)C4)O[C@@H]3C)O[C@@H]2C)C[C@H](O)[C@@H]1O` was 94.5%.
On the same count and under the same terms, the value for `CNCc1[cH-]ccc1CNc1ccnc2cc(Cl)ccc12.[Fe+2].c1cc[cH-]c1` was 2.78% (active); that for `CN1CCN(c2ccc(C(=O)NCc3cnc(C#N)nc3NCC(C)(C)C)cc2)CC1` was 72.9%.
`CO[C@H]1C[C@@H]2CC[C@@H](C)[C@@](O)(O2)C(=O)C(=O)N2CCCC[C@H]2C(=O)O[C@H]([C@H](C)C[C@@H]2CC[C@@H](O)[C@H](OC)C2)CC(=O)[C@H](C)/C=C(\C)[C@@H](O)[C@@H](OC)C(=O)[C@H](C)C[C@H](C)/C=C/C=C/C=C/1C`: the growth is 120%.
The same measure, in the same setting: the value for `O=C(Nc1cc(Cl)cc(Cl)c1O)c1c(O)c(Cl)cc(Cl)c1Cl` was 39%.
Consider `CC(C)(C)Nc1ncc2nc(Nc3cccc(C(F)(F)F)c3)n(CC3CCNC3)c2n1` (stereo not given), for which the growth was 114%.
Same read-out and setting: next, `C=CCNc1nc(NCC=C)nc(N2CCN(C(c3ccc(F)cc3)c3ccc(F)cc3)CC2)n1`: 91.8%.
Same read-out and setting: next, `C[C@H]1O[C@@H](O[C@H]2[C@@H](O)C[C@H](O[C@H]3[C@@H](O)C[C@H](O[C@H]4CC[C@@]5(C)[C@H](CC[C@@H]6[C@@H]5C[C@@H](O)[C@]5(C)[C@@H](C7=CC(=O)OC7)CC[C@]65O)C4)O[C@@H]3C)O[C@@H]2C)C[C@H](O)[C@@H]1O`: 82.1%; `CC(C)(C)NCc1cc(Nc2ccnc3cc(Cl)ccc23)c2c(c1O)CCCC2`: 113%.
Take `Cn1c(O)nnc1Cn1ccc(C(F)(F)F)c(Oc2cc(Cl)cc(C#N)c2)c1=O`: the growth was 92.7%.

Staying with this assay, now noted: 100 µM.
Take `C[C@]1(c2nc3c(C(N)=O)cccc3[nH]2)CCCN1`: the growth is 87.6%.
In the case of `COc1ccc(CCNc2nccc(-c3cc(Cl)cc(C(F)(F)F)c3)n2)cc1`, the growth is 116%.
Consider `Fc1ccc([C@@H]2CCNC[C@H]2COc2ccc3c(c2)OCO3)cc1`, for which the growth was 3.06% (active).
With `N#Cc1c(N)nc(NC2CC2)nc1N`, the growth is 95.4%.
For `CC(C)CC(NC(=O)N1CCOCC1)C(=O)NC(/C=C/S(=O)(=O)c1ccccc1)CCc1ccccc1` (stereo not given), the growth was 96.5%.
With `CN1CCC(Oc2nc(Nc3ccccc3)nc3[nH]cc(-c4cnn(C)c4)c23)CC1`, the growth is 17.9% (active).
With `CC(C)n1ncc2c(C(=O)N3CCCc4ccccc43)cc(-c3ccccc3)nc21`, the growth was 59.8%.
On the same count and under the same terms, the value for `COc1cc2c3cc1Oc1c(OC)c(OC)cc4c1[C@@H](Cc1ccc(O)c(c1)Oc1ccc(cc1)C[C@@H]3N(C)CC2)N(C)CC4` was 5.99% (active).
Still for that read-out and setting: the value for `Cn1cnc2c(F)c(Nc3ccc(Br)cc3Cl)c(C(=O)NOCCO)cc21` was 86.3%.
Still for that read-out and setting: next, `Cn1ccnc1SCC(=O)Nc1ccc(C(=O)Nc2ncccc2O)cc1`: 64.9%.
`C[C@H]1O[C@@H](O[C@H]2[C@@H](O)C[C@H](O[C@H]3[C@@H](O)C[C@H](O[C@H]4CC[C@@]5(C)[C@H](CC[C@@H]6[C@@H]5CC[C@]5(C)[C@@H](C7=CC(=O)OC7)CC[C@]65O)C4)O[C@@H]3C)O[C@@H]2C)C[C@H](O)[C@@H]1O`: the growth is 73.2%.
Still for that read-out and setting: the value for `CNCc1[cH-]ccc1CNc1ccnc2cc(Cl)ccc12.[Fe+2].c1cc[cH-]c1` was 2.49% (active); that for `CN1CCN(c2ccc(C(=O)NCc3cnc(C#N)nc3NCC(C)(C)C)cc2)CC1` was 3.97% (active); that for `CO[C@H]1C[C@@H]2CC[C@@H](C)[C@@](O)(O2)C(=O)C(=O)N2CCCC[C@H]2C(=O)O[C@H]([C@H](C)C[C@@H]2CC[C@@H](O)[C@H](OC)C2)CC(=O)[C@H](C)/C=C(\C)[C@@H](O)[C@@H](OC)C(=O)[C@H](C)C[C@H](C)/C=C/C=C/C=C/1C` was 69.3%.
`O=C(Nc1cc(Cl)cc(Cl)c1O)c1c(O)c(Cl)cc(Cl)c1Cl`: the growth was 3.21% (active).
On the same count and under the same terms, the value for `CC(C)(C)Nc1ncc2nc(Nc3cccc(C(F)(F)F)c3)n(CC3CCNC3)c2n1` (stereo not given) was 3.65% (active); that for `C=CCNc1nc(NCC=C)nc(N2CCN(C(c3ccc(F)cc3)c3ccc(F)cc3)CC2)n1` was 83.9%; that for `C[C@H]1O[C@@H](O[C@H]2[C@@H](O)C[C@H](O[C@H]3[C@@H](O)C[C@H](O[C@H]4CC[C@@]5(C)[C@H](CC[C@@H]6[C@@H]5C[C@@H](O)[C@]5(C)[C@@H](C7=CC(=O)OC7)CC[C@]65O)C4)O[C@@H]3C)O[C@@H]2C)C[C@H](O)[C@@H]1O` was 90.8%.
Turning to `CC(C)(C)NCc1cc(Nc2ccnc3cc(Cl)ccc23)c2c(c1O)CCCC2`, the growth was 95.1%.
Take `Cn1c(O)nnc1Cn1ccc(C(F)(F)F)c(Oc2cc(Cl)cc(C#N)c2)c1=O`: the growth is 90.8%.
